# Legend:
# Test in all cases: DAPPL (digital affinity profiling via proximity ligation, sequencing); 10 mM Tris-HCl pH 7.5, 50 mM NaCl, 1 mM DTT, 4% glycerol, room temperature, 30 min; GST-TFs on glutathione beads, 16-mer random dsDNA library, 0.1% formaldehyde crosslink after washing; high values mean tight binding
# FEV = molecular target: T1, FEV (Homo sapiens, UniProt Q99581 1-238); conditions: protein: recombinant; tags: N-terminal GST; dsDNA, one strand shown
# T1 sequence: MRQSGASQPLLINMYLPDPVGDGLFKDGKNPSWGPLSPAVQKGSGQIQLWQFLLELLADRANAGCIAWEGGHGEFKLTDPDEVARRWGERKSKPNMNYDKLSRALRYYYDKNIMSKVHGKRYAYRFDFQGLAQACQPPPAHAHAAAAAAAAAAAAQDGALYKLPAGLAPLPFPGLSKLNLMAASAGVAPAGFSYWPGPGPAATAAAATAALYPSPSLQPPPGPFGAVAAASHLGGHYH
# Outline: (§1)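 Binding signal is each hexamer's read frequency for a factor divided by its frequency in the tag-only sample. The factors were GST-fused human transcription factors from yeast, captured on glutathione beads, DNA-barcoded and pooled with that sample. Pools were incubated with 200 nmole of a random double-stranded 16-mer DNA library in Tris/NaCl/DTT/glycerol buffer at room temperature for 30 min, then washed, crosslinked with 0.1% formaldehyde, proximity-ligated with BsaI/T4 ligase (1 h, 37 °C), PCR-amplified and sequenced on an Illumina NextSeq500.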
# ETV5 = ETV5 (Homo sapiens, UniProt P41161 1-510); conditions: protein: recombinant; tags: N-terminal GST; dsDNA, one strand shown
# Sequence of ETV5 (P41161 whole entry): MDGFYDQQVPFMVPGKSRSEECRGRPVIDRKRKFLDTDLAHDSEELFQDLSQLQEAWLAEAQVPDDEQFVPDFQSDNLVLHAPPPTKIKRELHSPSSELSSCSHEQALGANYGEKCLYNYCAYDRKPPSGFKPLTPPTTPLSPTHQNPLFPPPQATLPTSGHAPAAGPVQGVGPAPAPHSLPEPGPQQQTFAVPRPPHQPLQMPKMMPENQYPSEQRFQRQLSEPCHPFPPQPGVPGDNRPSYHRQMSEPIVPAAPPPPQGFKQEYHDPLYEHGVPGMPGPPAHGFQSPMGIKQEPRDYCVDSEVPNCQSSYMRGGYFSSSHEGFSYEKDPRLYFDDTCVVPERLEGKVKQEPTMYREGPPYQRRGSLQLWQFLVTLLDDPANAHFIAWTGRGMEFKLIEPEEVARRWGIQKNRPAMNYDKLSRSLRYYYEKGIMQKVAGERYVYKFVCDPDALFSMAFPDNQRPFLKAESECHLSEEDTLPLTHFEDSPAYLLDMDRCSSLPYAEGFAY
# Outline: as §1
# HSF1 = HSF1 (Homo sapiens, UniProt Q00613 1-529); conditions: protein: recombinant; tags: N-terminal GST; chain copies: 3; dsDNA, one strand shown
# Sequence of HSF1 (Q00613 whole entry): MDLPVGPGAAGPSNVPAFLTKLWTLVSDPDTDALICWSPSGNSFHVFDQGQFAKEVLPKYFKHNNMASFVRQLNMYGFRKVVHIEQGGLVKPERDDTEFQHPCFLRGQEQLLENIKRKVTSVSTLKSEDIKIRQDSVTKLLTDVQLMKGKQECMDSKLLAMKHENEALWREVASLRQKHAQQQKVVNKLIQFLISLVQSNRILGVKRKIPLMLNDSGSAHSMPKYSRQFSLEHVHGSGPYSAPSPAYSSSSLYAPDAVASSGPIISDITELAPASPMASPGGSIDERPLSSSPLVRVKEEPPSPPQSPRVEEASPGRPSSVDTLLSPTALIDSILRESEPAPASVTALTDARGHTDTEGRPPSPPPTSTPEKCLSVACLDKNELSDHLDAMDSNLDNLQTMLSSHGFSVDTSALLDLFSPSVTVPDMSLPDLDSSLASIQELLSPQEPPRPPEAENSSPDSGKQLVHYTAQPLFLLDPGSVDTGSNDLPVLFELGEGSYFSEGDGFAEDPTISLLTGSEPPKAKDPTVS
# Outline: as §1
# SPIC = molecular target: T2, SPIC (Homo sapiens, UniProt Q8N5J4 1-248); conditions: protein: recombinant; tags: N-terminal GST; dsDNA, one strand shown
# T2 sequence: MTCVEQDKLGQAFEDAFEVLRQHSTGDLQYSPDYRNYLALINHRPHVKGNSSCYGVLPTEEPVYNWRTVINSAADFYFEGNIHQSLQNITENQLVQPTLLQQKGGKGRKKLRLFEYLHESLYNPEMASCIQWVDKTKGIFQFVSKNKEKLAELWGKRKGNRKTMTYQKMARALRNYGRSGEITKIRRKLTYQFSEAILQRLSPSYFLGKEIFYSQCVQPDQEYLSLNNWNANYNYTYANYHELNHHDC
# Outline: as §1
# ELF4 = ELF4 (Homo sapiens, UniProt Q99607 1-663); conditions: protein: recombinant; tags: N-terminal GST; dsDNA, one strand shown
# Sequence of ELF4 (Q99607 whole entry): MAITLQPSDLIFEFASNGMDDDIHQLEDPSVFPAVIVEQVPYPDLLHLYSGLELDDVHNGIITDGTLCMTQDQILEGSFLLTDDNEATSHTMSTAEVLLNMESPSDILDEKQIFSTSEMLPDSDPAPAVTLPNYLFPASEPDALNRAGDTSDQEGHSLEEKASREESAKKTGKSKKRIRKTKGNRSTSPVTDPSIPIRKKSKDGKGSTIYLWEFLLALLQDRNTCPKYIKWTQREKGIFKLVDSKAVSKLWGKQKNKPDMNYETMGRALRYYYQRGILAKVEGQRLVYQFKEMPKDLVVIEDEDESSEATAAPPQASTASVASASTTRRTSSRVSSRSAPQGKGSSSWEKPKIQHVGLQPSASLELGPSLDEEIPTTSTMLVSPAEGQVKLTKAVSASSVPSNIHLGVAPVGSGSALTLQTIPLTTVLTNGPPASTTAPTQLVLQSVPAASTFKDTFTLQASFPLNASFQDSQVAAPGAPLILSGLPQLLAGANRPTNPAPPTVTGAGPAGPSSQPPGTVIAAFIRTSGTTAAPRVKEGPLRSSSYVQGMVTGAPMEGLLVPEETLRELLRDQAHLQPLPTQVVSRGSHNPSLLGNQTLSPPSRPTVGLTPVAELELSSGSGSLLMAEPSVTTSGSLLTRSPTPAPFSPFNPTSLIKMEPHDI
# Outline: as §1
# ELK4 = molecular target: T3, ELK4 (Homo sapiens, UniProt P28324-2 1-405); conditions: protein: recombinant; tags: N-terminal GST; dsDNA, one strand shown
# T3 sequence: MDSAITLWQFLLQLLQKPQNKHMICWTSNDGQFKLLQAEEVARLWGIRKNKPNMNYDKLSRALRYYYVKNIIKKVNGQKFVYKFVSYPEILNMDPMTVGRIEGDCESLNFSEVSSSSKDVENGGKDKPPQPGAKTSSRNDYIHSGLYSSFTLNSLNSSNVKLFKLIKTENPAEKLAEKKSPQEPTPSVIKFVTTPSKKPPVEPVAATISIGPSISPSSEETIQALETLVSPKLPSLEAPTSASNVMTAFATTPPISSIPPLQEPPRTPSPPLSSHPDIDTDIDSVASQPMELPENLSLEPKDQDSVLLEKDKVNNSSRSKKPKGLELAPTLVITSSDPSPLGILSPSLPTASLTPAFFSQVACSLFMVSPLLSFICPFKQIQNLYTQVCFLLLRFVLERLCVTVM
# Outline: as §1
# ETV2 = molecular target: T4, ETV2 (Homo sapiens, UniProt O00321 1-342); conditions: protein: recombinant; tags: N-terminal GST; dsDNA, one strand shown
# T4 sequence: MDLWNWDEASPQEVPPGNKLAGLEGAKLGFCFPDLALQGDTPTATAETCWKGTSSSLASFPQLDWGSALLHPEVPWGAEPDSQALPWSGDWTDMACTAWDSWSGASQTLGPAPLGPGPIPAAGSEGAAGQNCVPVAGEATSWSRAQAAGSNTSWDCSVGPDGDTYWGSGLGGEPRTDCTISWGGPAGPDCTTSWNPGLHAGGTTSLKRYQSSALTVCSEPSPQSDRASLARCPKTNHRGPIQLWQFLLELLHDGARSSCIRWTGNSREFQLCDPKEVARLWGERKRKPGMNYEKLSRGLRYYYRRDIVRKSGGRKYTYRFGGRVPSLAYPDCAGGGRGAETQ
# Outline: as §1
# ELF3 = molecular target: T5, ELF3 (Homo sapiens, UniProt P78545 1-371); conditions: protein: recombinant; tags: N-terminal GST; dsDNA, one strand shown
# T5 sequence: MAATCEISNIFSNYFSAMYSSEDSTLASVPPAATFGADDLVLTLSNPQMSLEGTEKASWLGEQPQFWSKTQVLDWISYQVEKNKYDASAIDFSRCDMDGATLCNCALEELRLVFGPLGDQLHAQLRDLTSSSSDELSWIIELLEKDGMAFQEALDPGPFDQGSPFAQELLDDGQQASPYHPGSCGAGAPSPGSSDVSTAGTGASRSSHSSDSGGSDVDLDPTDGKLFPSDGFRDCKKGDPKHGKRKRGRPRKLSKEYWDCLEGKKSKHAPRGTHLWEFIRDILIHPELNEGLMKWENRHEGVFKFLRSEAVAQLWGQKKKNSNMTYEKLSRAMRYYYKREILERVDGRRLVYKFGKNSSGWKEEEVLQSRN
# Outline: as §1
# CRX = CRX (Homo sapiens, UniProt O43186 1-299); conditions: protein: recombinant; tags: N-terminal GST; dsDNA, one strand shown
# Sequence of CRX (O43186 whole entry): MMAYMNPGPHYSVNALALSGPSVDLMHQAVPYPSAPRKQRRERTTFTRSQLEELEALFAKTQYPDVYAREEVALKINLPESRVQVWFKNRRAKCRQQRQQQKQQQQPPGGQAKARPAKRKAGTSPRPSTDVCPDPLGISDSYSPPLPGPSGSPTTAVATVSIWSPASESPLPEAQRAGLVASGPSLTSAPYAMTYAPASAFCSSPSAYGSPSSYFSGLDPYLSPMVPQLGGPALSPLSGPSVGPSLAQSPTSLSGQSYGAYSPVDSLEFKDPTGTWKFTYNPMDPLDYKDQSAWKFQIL
# Outline: as §1
# ETV1 = ETV1 (Homo sapiens, UniProt P50549 1-477); conditions: protein: recombinant; tags: N-terminal GST; dsDNA, one strand shown
# Sequence of ETV1 (P50549 whole entry): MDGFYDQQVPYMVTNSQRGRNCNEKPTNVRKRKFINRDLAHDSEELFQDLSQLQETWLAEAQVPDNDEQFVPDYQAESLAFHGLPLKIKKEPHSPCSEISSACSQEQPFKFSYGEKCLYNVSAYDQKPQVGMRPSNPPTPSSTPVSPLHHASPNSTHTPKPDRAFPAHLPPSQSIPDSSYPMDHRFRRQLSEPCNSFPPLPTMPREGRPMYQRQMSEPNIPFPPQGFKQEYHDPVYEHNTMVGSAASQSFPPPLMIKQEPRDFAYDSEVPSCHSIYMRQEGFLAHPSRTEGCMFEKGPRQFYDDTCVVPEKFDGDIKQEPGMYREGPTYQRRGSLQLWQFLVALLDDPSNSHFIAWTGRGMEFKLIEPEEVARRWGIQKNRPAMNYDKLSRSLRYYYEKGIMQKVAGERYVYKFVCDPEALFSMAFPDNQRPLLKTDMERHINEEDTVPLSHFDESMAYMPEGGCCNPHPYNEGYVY
# Outline: as §1
# ERF = molecular target: T6, ERF (Homo sapiens, UniProt P50548 1-548); conditions: protein: recombinant; tags: N-terminal GST; dsDNA, one strand shown
# T6 sequence: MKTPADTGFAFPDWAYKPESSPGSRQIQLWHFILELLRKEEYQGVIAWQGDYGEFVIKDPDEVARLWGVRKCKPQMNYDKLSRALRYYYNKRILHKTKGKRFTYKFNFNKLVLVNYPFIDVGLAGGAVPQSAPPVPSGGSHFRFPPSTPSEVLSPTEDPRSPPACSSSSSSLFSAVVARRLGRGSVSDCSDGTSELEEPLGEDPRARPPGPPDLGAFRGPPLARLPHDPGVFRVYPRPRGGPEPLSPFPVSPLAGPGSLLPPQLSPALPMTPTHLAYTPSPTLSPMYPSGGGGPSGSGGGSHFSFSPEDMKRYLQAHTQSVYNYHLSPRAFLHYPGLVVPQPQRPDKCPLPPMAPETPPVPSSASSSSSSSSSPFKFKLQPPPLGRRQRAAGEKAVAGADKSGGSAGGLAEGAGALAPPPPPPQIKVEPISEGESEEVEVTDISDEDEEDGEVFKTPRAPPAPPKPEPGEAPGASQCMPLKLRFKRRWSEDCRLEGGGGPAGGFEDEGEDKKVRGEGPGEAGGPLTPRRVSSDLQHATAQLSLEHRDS
# Outline: as §1
# ETV3L = molecular target: T7, ETV3L (Homo sapiens, UniProt Q6ZN32 1-361); conditions: protein: recombinant; tags: N-terminal GST; dsDNA, one strand shown
# T7 sequence: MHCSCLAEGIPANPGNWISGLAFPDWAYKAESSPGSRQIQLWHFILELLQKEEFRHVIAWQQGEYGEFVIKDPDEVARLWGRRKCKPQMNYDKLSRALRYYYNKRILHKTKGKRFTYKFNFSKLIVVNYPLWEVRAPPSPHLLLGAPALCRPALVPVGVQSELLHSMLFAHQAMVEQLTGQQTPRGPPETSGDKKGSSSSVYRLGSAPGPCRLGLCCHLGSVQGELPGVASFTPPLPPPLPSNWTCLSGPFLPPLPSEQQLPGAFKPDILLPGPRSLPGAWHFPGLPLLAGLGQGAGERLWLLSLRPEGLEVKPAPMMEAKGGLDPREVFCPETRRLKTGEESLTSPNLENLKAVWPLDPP
# Outline: as §1
# ETS2 = molecular target: T8, ETS2 (Homo sapiens, UniProt P15036 1-469); conditions: protein: recombinant; tags: N-terminal GST; dsDNA, one strand shown
# T8 sequence: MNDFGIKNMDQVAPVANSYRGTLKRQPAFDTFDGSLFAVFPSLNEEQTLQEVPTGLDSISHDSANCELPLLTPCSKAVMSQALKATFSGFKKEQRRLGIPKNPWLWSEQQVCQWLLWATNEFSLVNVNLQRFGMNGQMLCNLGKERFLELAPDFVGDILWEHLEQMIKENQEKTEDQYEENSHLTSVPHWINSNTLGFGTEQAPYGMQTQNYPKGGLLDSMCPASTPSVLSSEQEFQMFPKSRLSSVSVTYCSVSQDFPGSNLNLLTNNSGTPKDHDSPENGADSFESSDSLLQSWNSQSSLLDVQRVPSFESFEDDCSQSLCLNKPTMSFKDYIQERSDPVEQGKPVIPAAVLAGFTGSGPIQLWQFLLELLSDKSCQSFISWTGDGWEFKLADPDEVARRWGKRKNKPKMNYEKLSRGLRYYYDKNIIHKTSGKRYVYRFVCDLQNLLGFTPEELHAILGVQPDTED
# Outline: as §1
# SPDEF = molecular target: T9, SPDEF (Homo sapiens, UniProt O95238 1-335); conditions: protein: recombinant; tags: N-terminal GST; dsDNA, one strand shown
# T9 sequence: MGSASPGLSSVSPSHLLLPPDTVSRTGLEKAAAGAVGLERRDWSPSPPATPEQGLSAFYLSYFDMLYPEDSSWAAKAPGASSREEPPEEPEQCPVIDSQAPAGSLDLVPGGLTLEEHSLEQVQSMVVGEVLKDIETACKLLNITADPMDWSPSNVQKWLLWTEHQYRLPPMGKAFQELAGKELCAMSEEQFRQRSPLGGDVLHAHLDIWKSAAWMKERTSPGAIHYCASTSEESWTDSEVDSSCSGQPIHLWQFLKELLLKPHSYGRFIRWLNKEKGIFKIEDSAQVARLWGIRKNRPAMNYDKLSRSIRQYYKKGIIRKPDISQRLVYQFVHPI
# Outline: as §1
# ETV7 = molecular target: T10, ETV7 (Homo sapiens, UniProt Q9Y603 1-341); conditions: protein: recombinant; tags: N-terminal GST; dsDNA, one strand shown
# T10 sequence: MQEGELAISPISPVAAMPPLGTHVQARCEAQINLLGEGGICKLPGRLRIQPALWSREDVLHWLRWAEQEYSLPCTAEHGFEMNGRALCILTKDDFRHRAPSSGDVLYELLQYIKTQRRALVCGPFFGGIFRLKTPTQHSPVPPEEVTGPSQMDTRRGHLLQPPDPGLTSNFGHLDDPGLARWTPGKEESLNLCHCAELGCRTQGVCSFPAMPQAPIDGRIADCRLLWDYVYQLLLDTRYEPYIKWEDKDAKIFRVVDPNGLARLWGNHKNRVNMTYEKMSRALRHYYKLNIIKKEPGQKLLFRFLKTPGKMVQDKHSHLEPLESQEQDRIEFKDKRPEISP
# Outline: as §1
# ELF5 = molecular target: T11, ELF5 (Homo sapiens, UniProt Q9UKW6-2 1-255); conditions: protein: recombinant; tags: N-terminal GST; dsDNA, one strand shown
# T11 sequence: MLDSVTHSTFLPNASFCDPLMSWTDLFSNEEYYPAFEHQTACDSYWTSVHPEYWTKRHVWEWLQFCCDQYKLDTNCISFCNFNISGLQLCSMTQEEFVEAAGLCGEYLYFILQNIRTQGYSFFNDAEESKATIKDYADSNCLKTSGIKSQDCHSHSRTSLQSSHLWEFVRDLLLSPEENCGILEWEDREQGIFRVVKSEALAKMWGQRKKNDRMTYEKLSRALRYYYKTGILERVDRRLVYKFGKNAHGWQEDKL
# Outline: as §1
# ETV3 = molecular target: T12, ETV3 (Homo sapiens, UniProt P41162-2 1-143); conditions: protein: recombinant; tags: N-terminal GST; dsDNA, one strand shown
# T12 sequence: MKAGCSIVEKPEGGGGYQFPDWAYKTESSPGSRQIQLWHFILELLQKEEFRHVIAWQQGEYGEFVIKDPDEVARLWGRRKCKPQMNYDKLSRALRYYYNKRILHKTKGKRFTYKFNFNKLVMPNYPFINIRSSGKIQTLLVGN
# Outline: as §1
# ETV6 = ETV6 (Homo sapiens, UniProt P41212 1-452); conditions: protein: recombinant; tags: N-terminal GST; dsDNA, one strand shown
# Sequence of ETV6 (P41212 whole entry): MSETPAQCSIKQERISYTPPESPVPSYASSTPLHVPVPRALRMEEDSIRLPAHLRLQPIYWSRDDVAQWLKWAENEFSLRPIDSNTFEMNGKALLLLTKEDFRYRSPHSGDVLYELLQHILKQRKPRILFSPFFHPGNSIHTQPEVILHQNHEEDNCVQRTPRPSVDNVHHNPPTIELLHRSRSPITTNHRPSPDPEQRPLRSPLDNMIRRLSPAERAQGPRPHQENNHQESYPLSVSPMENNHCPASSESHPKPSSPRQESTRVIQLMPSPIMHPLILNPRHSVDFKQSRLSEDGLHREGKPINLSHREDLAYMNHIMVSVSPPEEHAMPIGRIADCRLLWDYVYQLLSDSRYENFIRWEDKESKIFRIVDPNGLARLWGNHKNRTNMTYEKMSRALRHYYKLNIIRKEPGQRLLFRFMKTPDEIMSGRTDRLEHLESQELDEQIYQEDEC
# Outline: as §1
sequence,measurement,setting,value
TCTTTA,binding signal,FEV,"1.22 fold enrichment (6-mer frequency, TF over GST control)"
same,binding signal,ETV5,"1.16 fold enrichment (6-mer frequency, TF over GST control)"
same,binding signal,HSF1,"1.5 fold enrichment (6-mer frequency, TF over GST control)"
same,binding signal,SPIC,"1.22 fold enrichment (6-mer frequency, TF over GST control)"
same,binding signal,ELF4,"1.21 fold enrichment (6-mer frequency, TF over GST control)"
same,binding signal,ELK4,"1.3 fold enrichment (6-mer frequency, TF over GST control)"
same,binding signal,ETV2,"1.31 fold enrichment (6-mer frequency, TF over GST control)"
same,binding signal,ELF3,"1.36 fold enrichment (6-mer frequency, TF over GST control)"
same,binding signal,CRX,"1.93 fold enrichment (6-mer frequency, TF over GST control)"
same,binding signal,ETV1,"1.25 fold enrichment (6-mer frequency, TF over GST control)"
same,binding signal,ERF,"1.1 fold enrichment (6-mer frequency, TF over GST control)"
same,binding signal,ETV3L,"1.4 fold enrichment (6-mer frequency, TF over GST control)"
same,binding signal,ETS2,"1.2 fold enrichment (6-mer frequency, TF over GST control)"
same,binding signal,SPDEF,"1.2 fold enrichment (6-mer frequency, TF over GST control)"
same,binding signal,ETV7,"1.25 fold enrichment (6-mer frequency, TF over GST control)"
same,binding signal,ELF5,"1.19 fold enrichment (6-mer frequency, TF over GST control)"
same,binding signal,ETV3,"1.25 fold enrichment (6-mer frequency, TF over GST control)"
same,binding signal,ETV6,"1.22 fold enrichment (6-mer frequency, TF over GST control)"
